Legend:
[1] = biological target: T1, Serine/threonine-protein kinase TBK1 (Homo sapiens) (UniProt Q9UHD2); conditions: at 1 µM;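 note: values are mean inhibition of TBK1, screened as part of the GSK published kinase inhibitor set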
T1 sequence (whole entry): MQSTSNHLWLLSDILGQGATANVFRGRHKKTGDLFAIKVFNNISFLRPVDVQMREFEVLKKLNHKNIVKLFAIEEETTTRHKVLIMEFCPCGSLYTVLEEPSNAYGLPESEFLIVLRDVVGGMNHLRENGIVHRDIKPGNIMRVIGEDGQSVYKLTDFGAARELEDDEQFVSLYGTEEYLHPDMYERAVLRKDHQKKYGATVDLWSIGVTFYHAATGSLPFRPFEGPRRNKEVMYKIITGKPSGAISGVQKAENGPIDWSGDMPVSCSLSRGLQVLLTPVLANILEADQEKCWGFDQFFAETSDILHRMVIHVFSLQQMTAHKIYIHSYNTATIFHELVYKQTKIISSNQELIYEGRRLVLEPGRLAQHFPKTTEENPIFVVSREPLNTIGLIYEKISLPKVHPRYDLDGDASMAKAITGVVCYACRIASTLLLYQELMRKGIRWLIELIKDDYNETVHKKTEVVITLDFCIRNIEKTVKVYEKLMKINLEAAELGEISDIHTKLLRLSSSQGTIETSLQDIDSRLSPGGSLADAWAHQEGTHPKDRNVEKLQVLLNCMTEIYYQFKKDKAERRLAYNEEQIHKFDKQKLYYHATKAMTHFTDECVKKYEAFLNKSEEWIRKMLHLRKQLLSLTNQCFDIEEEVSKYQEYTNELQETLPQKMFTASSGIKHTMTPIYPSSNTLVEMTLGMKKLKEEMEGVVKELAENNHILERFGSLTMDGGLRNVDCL

[2] = biological target: T2, Testis-specific serine/threonine-protein kinase 1 (Homo sapiens) (UniProt Q9BXA7); conditions: at 0.1 µM
T2 sequence (whole entry): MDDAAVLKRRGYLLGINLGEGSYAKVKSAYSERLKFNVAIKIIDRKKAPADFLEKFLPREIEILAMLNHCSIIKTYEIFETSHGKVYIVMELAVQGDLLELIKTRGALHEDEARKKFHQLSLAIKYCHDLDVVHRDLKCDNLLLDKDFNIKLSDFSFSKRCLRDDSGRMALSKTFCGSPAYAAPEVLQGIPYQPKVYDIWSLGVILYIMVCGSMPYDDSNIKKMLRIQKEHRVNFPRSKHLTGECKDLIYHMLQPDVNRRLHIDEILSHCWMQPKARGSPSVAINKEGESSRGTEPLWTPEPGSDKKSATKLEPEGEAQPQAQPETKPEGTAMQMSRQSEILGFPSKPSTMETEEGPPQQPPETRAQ

[3] = biological target: T2, Testis-specific serine/threonine-protein kinase 1 (Homo sapiens); conditions: at 1 µM
[4] = biological target: T3, Testis-specific serine/threonine-protein kinase 2 (Homo sapiens) (UniProt Q96PF2); conditions: at 0.1 µM
T3 sequence (whole entry): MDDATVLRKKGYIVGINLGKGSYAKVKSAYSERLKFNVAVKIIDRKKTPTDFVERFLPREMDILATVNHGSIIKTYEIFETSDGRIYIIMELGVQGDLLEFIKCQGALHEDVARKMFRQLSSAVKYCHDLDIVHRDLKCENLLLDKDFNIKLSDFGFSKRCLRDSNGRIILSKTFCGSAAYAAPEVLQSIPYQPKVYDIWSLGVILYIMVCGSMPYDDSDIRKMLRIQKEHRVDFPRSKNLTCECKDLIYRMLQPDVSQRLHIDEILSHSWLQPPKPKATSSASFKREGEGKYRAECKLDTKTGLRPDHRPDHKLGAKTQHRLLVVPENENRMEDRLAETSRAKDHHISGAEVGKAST

[5] = biological target: T3, Testis-specific serine/threonine-protein kinase 2 (Homo sapiens); conditions: at 1 µM
[6] = biological target: Casein kinase I isoform alpha (Homo sapiens) (UniProt P48729); conditions: at 0.1 µM
Sequence of Casein kinase I isoform alpha (Homo sapiens) (P48729 2-337 limits assumed): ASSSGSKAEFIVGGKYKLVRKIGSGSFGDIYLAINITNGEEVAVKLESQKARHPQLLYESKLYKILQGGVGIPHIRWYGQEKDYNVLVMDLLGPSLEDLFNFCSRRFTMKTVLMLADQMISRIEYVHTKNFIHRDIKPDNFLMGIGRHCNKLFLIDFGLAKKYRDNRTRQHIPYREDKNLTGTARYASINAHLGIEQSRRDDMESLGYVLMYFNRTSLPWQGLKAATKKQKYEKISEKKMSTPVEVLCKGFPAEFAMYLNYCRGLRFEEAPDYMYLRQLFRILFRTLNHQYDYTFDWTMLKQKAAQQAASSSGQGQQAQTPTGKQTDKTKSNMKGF

[7] = biological target: Casein kinase I isoform alpha (Homo sapiens) (UniProt P48729); conditions: at 1 µM
[8] = biological target: Casein kinase I isoform gamma-1 (Homo sapiens) (UniProt Q9HCP0); conditions: at 0.1 µM
Sequence of Casein kinase I isoform gamma-1 (Homo sapiens) (Q9HCP0 whole entry, looked up, canonical isoform): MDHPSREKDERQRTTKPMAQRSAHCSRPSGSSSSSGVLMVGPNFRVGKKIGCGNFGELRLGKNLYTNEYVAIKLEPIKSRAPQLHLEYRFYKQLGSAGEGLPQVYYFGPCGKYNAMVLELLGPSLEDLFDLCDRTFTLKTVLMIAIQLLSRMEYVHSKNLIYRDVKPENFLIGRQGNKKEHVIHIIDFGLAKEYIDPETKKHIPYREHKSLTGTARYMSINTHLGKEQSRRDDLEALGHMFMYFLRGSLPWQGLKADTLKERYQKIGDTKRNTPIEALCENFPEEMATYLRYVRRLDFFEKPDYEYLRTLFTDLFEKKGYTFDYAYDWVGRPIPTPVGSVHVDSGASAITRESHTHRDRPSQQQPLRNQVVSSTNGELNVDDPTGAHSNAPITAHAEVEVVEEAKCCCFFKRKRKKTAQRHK

[9] = biological target: Casein kinase I isoform gamma-1 (Homo sapiens) (UniProt Q9HCP0); conditions: at 1 µM
[10] = biological target: Casein kinase I isoform gamma-2 (Homo sapiens) (UniProt P78368); conditions: at 0.1 µM
Sequence of Casein kinase I isoform gamma-2 (Homo sapiens) (P78368 whole entry, looked up, canonical isoform): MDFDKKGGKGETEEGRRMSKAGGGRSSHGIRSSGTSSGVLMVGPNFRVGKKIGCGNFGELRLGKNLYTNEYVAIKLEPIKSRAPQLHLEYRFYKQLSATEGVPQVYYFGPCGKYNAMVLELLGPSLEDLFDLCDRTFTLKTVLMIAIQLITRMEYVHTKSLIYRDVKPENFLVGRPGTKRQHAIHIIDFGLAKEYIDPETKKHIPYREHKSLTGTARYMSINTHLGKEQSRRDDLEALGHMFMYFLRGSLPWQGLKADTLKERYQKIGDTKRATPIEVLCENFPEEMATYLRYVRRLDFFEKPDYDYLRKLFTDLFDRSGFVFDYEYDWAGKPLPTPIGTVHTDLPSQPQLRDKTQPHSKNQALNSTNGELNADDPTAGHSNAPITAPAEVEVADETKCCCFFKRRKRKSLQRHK

[11] = biological target: Casein kinase I isoform gamma-2 (Homo sapiens) (UniProt P78368); conditions: at 1 µM
[12] = biological target: Casein kinase I isoform gamma-3 (Homo sapiens) (UniProt Q9Y6M4); conditions: at 0.1 µM
Sequence of Casein kinase I isoform gamma-3 (Homo sapiens) (Q9Y6M4 whole entry, looked up, canonical isoform): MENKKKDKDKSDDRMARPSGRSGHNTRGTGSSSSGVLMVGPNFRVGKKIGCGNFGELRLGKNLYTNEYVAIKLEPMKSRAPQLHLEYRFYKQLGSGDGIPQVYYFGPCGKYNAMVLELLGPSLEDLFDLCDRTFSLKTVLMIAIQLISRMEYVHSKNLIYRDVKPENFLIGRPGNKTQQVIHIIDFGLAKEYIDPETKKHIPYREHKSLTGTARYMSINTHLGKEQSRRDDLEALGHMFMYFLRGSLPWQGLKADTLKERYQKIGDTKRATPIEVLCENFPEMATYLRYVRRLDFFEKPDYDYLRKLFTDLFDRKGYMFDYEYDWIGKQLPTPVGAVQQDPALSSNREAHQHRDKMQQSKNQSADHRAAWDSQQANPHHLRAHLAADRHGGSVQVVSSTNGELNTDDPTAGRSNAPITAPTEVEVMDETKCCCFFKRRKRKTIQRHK

[13] = biological target: Casein kinase I isoform gamma-3 (Homo sapiens) (UniProt Q9Y6M4); conditions: at 1 µM
[14] = biological target: Cyclin-dependent kinase 1 (Homo sapiens) (UniProt P06493); conditions: at 0.1 µM
Sequence of Cyclin-dependent kinase 1 (Homo sapiens) (P06493 whole entry, looked up): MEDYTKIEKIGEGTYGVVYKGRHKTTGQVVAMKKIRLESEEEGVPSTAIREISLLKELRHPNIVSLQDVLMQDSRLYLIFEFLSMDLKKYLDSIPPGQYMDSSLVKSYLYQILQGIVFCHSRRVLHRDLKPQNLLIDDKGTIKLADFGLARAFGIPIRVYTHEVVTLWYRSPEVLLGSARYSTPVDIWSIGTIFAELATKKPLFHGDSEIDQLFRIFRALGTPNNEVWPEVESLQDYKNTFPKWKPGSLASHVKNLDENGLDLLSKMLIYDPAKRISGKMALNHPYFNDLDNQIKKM

[15] = biological target: Cyclin-dependent kinase 1 (Homo sapiens) (UniProt P06493); conditions: at 1 µM
[16] = biological target: Cyclin-dependent kinase 2 (Homo sapiens) (UniProt P24941); conditions: at 0.1 µM
[17] = biological target: Cyclin-dependent kinase 2 (Homo sapiens) (UniProt P24941); conditions: at 1 µM
[18] = biological target: Cyclin-dependent kinase 2 (Homo sapiens) (UniProt P24941); conditions: at 0.1 µM; remark: listed apart in the source
[19] = biological target: Cyclin-dependent kinase 2 (Homo sapiens) (UniProt P24941); conditions: at 1 µM; remark: listed apart in the source
[20] = biological target: CDK3/Cyclin E (Homo sapiens) (UniProt P24864+Q00526); conditions: at 0.1 µM;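 note: reported percentages are mean inhibition values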
Sequence of CDK3/Cyclin E (Homo sapiens) (P24864 whole entry, looked up): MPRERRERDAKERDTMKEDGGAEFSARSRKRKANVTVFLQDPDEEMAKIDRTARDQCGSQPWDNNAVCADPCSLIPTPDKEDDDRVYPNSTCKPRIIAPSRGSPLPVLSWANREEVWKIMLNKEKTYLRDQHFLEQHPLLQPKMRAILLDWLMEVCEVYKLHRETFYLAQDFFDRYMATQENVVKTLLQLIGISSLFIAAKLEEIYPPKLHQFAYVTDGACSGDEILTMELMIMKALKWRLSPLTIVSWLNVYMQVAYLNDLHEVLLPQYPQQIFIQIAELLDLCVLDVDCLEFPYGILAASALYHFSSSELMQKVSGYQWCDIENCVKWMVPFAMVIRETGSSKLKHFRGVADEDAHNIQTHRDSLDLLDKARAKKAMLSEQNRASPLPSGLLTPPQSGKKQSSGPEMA
Sequence of CDK3/Cyclin E (Homo sapiens) (Q00526 whole entry, looked up): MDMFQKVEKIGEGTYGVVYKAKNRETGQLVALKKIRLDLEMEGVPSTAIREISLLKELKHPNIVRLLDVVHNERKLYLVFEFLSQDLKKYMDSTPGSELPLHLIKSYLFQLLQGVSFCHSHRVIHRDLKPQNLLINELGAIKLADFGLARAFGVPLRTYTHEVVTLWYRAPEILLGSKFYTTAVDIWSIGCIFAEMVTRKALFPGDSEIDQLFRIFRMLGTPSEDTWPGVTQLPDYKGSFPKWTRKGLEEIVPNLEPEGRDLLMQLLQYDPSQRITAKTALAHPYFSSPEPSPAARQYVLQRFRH

NC(=O)Cc1ccccc1Oc1nccc(-c2c(-c3ccc(F)cc3)ncn2C2CCNCC2)n1
inhibition [1]: 4.55%
inhibition [2]: 2.65%
inhibition [3]: 1.8%
inhibition [4]: 1.16%
inhibition [5]: -0.31%
inhibition [6]: 9.09%
inhibition [7]: 12.9%
inhibition [8]: 4.95%
inhibition [9]: 10.3%
inhibition [10]: 3.59%
inhibition [11]: 10.5%
inhibition [12]: 3.98%
inhibition [13]: 8.65%
inhibition [14]: -0.31%
inhibition [15]: -0.43%
inhibition [16]: 1.15%
inhibition [17]: 2%
inhibition [18]: 1.82%
inhibition [19]: 2.1%
inhibition [20]: 2.95%

CS(=O)(=O)CCNCc1cc(-c2cc3c(Nc4ccc(OCc5cccc(F)c5)c(Cl)c4)ncnc3s2)cs1
inhibition [1]: 4.88%
inhibition [2]: 4.02%
inhibition [3]: 4.37%
inhibition [4]: 2.22%
inhibition [5]: 2.42%
inhibition [6]: 6.3%
inhibition [7]: 8.73%
inhibition [8]: 3.81%
inhibition [9]: 4.73%
inhibition [10]: 3.23%
inhibition [11]: 4.61%
inhibition [12]: 3.07%
inhibition [13]: 1.92%
inhibition [14]: 2.55%
inhibition [15]: 0.45%
inhibition [16]: 3.05%
inhibition [17]: 1.47%
inhibition [18]: 1.9%
inhibition [19]: 4.94%
inhibition [20]: -3.37%

Cc1ccc(C(=O)NC(C)C)cc1-c1ccc(C(=O)NCC2CC2)cc1
inhibition [1]: -1.07%
inhibition [2]: -1.97%
inhibition [3]: -1.52%
inhibition [4]: -1.67%
inhibition [5]: -1.52%
inhibition [6]: -3.83%
inhibition [7]: -5.5%
inhibition [8]: -2.95%
inhibition [9]: -2.32%
inhibition [10]: -2.65%
inhibition [11]: -3.47%
inhibition [12]: -2.79%
inhibition [13]: -1.44%
inhibition [14]: 0.57%
inhibition [15]: 2.57%
inhibition [16]: 0.33%
inhibition [17]: -0.04%
inhibition [18]: -0.92%
inhibition [19]: 0.52%
inhibition [20]: 1.57%

CCS(=O)(=O)c1ccc(OC)c(Nc2ncc(-c3cccc(-c4ccccc4F)c3)o2)c1
inhibition [1]: 5.42%
inhibition [2]: 0.94%
inhibition [3]: -0.72%
inhibition [4]: 0.42%
inhibition [5]: -0.69%
inhibition [6]: -0.76%
inhibition [7]: 4.53%
inhibition [8]: 0.32%
inhibition [9]: 0.08%
inhibition [10]: -0.86%
inhibition [11]: -0.35%
inhibition [12]: 0.39%
inhibition [13]: 0.12%
inhibition [14]: 0.67%
inhibition [15]: 2.37%
inhibition [16]: 1.76%
inhibition [17]: 7.78%
inhibition [18]: 0.27%
inhibition [19]: 3.78%
inhibition [20]: 0.64%

— ChEMBL document CHEMBL1961873, “Compounds: GSK PKIS; Assays: Nanosyn kinase panel” (2012)
